Test results reported in PubChem BioAssay (Tox21).
“And” between values parts separate entries of the source, which are not always exact repeats. Equal entries are not always repeated. The source made the active and inactive calls. Unless noted, the call rests on the fitted dose curve; in most records, active means well fitted curve in the direction sought with a large enough effect in the repeat runs; inconclusive means weak or mixed curves; inactive means no such curve, though single readings can be large; an effect the other way counts as inactive or inconclusive.

What was measured:
[1] = qHTS assay to identify small molecule antagonists of the glucocorticoid receptor (GR) signaling pathway - cell viability counter screen (AID 720693); further: nearly all actives have a fitted effect of over 55% in size; further: potency means the concentration at half of the fitted maximal effect
[2] = qHTS assay for identifying genotoxic compounds that show differential cytotoxicity against isogenic chicken DT40 cell lines with known DNA damage response pathways - Rev3 mutant cell line (AID 743014); further: nearly all actives have a fitted effect of over 55% in size; further: potency means the concentration at half of the fitted maximal effect
[3] = qHTS assay for identifying genotoxic compounds that show differential cytotoxicity against isogenic chicken DT40 cell lines with known DNA damage response pathways - Rad54/Ku70 mutant cell line (AID 743015); further: nearly all actives have a fitted effect of over 60% in size; further: potency means the concentration at half of the fitted maximal effect
[4] = qHTS assay to identify small molecule antagonists of the androgen receptor (AR) signaling pathway - cell viability counter screen (AID 743033; further: nearly all actives have a fitted effect of over 45% in size)
[5] = qHTS assay to identify small molecule antagonists of the androgen receptor (AR) signaling pathway using the MDA cell line - cell viability counter screen (AID 743041; further: nearly all actives have a fitted effect of over 45% in size)
Procedure, shortened: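 Using the breast carcinoma line MDA-kb2 AR-luc, test chemicals were co-incubated with R1881 for 16 h; CellTiter-Fluor reagent, added at 15.5 h, provided a fluorescence measure of live cells.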

[6] = tested on: thyroid hormone receptor (rat, GH3 cells); assay: qHTS assay to identify small molecule agonists of the thyroid receptor (TR) signaling pathway (AID 743066; calls by dose curve)
[7] = qHTS assay to identify small molecule antagonists of the estrogen receptor alpha (ER-alpha) signaling pathway - cell viability counter screen (AID 743074; calls by dose curve; further: nearly all actives have a fitted effect of over 45% in size)
[8] = qHTS assay to identify small molecule antagonists of the estrogen receptor alpha (ER-alpha) signaling pathway using the BG1 cell line - cell viability counter screen (AID 743081);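 further: compound given together with 17beta-estradiol as the ER stimulus; nearly all actives have a fitted effect of over 45% in size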
Aromatase (Homo sapiens) = Aromatase (Homo sapiens) (UniProt P11511); assay: qHTS assay to identify aromatase inhibitors (AID 743083); further: nearly all actives have a fitted effect of over 55% in size; further: potency means the concentration at half of the fitted maximal effect
[9] = target: Androgen receptor (Homo sapiens) (UniProt P10275); assay: qHTS assay to identify small molecule antagonists of the androgen receptor (AR) signaling pathway (AID 743035; active means well fitted inhibition curve with a large enough effect in the signal ratio in the repeat runs, not every such curve was filed as active; inconclusive means weak or mixed curves, or effect the other way; inactive means no such curve, though single readings can be large or run the other way; the % refers to the signal ratio; further: potency means the concentration at half of the fitted maximal effect)
Procedure, shortened: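 Antagonist mode: AR-bla HEK293 cells co-treated with test compounds and agonist R1881 for 16 h at 37C, 5% CO2. Beta-lactamase activity read as FRET fluorescence after 2 h room-temperature substrate loading.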

[10] = target: Androgen receptor (Homo sapiens) (UniProt P10275); assay: qHTS assay to identify small molecule agonists of the androgen receptor (AR) signaling pathway using the MDA cell line (AID 743040; further: nearly all actives have a fitted effect of over 20% in size)
Procedure, shortened: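 Stable MMTV-luciferase reporter in MDA-kb2 cells; note the promoter carries GR as well as AR response elements. 16 h compound treatment, 37C, 0% CO2; ONE-Glo luminescence endpoint.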

[11] = target: Androgen receptor (Homo sapiens) (UniProt P10275); assay: qHTS assay to identify small molecule antagonists of the androgen receptor (AR) signaling pathway using the MDA cell line (AID 743042; further: nearly all actives have a fitted effect of over 55% in size)
Procedure, shortened: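 Antagonist mode: compounds plus R1881 agonist added to MDA-kb2 AR-luc cells, incubated 16 h at 37C. Luciferase reporter luminescence quantified, with multiplexed CellTiter-Fluor readout for cell viability.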

[12] = qHTS assay to identify small molecule antagonists of the thyroid receptor (TR) signaling pathway - cell viability counter screen (AID 743064); further: nearly all actives have a fitted effect of over 50% in size; further: potency means the concentration at half of the fitted maximal effect
Procedure, shortened: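 GH3.TRE-Luc rat pituitary cells dosed after 4 hr plating, co-stimulated with T3 at 1 nM final, incubated 23.5 h at 37 C. Viability measured in the same wells by CellTiter-Fluor fluorescence after 30 min further at 37 C.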

[13] = qHTS assay to identify small molecule antagonists of the thyroid receptor (TR) signaling pathway (AID 743065); further: nearly all actives have a fitted effect of over 55% in size; further: potency means the concentration at half of the fitted maximal effect
Procedure, shortened: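 Antagonism measured as loss of luciferase signal in GH3 cells stably carrying a TRE-luciferase reporter, co-treated with compound and T3 (1 nM final) for 23.5 h at 37 C. Viability was read in the same well by CellTiter-Fluor.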

[14] = target: Estrogen receptor (Homo sapiens) (UniProt P03372); assay: qHTS assay to identify small molecule agonists of the estrogen receptor alpha (ER-alpha) signaling pathway (AID 743075; calls by dose curve; further: potency means the concentration at half of the fitted maximal effect); conditions: HEK293 ER-alpha-UAS-bla, beta-lactamase FRET ratio, 18 h; activation: at 70.1 µM (top of the series)
[15] = target: Estrogen receptor (Homo sapiens) (UniProt P03372); assay: qHTS assay to identify small molecule agonists of the estrogen receptor alpha (ER-alpha) signaling pathway using the BG1 cell line (AID 743079); conditions: BG1Luc4E2 cells, ERE-luciferase agonist, 22 h; further: nearly all actives have a fitted effect of over 20% in size; further: potency means the concentration at half of the fitted maximal effect
[16] = qHTS assay to identify small molecule antagonists of the estrogen receptor alpha (ER-alpha) signaling pathway using the BG1 cell line (AID 743080; calls by dose curve;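 further: BG1 cells stimulated with 17beta-estradiol alongside compound; nearly all actives have a fitted effect of over 25% in size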)
Procedure, shortened: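 BG1-Luc-4E2 cells (endogenous full-length ER-alpha, 4xERE luciferase) hormone-starved 5 days in charcoal-stripped FBS, plated 4,000/well for 24 h, then compound plus 17beta-estradiol for 21.5 h at 37 C; ONE-Glo luminescence read.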

[17] = target: Estrogen receptor (Homo sapiens) (UniProt P03372); assay: qHTS assay to identify small molecule antagonists of the estrogen receptor alpha (ER-alpha) signaling pathway (AID 743069; active means well fitted curve in the direction sought with a large enough effect in the signal ratio in the repeat runs, not every such curve was filed as active; inconclusive means weak or mixed curves, or effect the other way; inactive means no such curve, though single readings can be large or run the other way; the % refers to the signal ratio)
Procedure, shortened: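 Fluorescence intensity from a beta-lactamase FRET substrate served as the read-out. Cells: HEK293 with stably integrated ER-alpha-UAS-bla reporter. Agonist 17beta-estradiol was co-added with compounds; incubation 18 hr at 37C, substrate 2 hr at room temperature.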
On the % scale 0 is the no-effect control and ±100 the full control effect.

Chain of Androgen receptor (Homo sapiens) (P10275 whole entry, looked up): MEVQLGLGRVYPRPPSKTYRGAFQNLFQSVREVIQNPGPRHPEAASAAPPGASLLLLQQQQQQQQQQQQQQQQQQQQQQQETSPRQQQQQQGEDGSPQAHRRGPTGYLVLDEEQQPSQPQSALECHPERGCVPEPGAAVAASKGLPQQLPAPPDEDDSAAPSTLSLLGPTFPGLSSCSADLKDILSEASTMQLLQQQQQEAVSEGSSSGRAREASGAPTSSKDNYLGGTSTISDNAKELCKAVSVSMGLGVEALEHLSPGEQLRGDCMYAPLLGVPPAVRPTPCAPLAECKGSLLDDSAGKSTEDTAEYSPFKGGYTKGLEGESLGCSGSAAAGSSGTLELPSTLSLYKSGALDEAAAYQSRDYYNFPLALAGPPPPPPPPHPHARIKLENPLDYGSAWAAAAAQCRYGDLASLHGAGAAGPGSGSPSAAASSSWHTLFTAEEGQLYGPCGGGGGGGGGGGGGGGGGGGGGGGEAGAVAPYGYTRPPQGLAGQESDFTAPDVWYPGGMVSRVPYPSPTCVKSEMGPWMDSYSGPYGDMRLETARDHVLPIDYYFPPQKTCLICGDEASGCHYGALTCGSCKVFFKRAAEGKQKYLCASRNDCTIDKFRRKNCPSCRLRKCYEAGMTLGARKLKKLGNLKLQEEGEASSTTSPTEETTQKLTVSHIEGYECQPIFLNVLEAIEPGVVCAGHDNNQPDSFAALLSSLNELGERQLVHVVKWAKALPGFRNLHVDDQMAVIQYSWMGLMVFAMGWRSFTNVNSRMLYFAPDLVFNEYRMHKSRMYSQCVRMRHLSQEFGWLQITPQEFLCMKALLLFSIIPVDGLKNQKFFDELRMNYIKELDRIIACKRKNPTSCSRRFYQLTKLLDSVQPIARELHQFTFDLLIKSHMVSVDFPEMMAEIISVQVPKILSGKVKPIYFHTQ
Chain of Aromatase (Homo sapiens) (P11511 whole entry, looked up): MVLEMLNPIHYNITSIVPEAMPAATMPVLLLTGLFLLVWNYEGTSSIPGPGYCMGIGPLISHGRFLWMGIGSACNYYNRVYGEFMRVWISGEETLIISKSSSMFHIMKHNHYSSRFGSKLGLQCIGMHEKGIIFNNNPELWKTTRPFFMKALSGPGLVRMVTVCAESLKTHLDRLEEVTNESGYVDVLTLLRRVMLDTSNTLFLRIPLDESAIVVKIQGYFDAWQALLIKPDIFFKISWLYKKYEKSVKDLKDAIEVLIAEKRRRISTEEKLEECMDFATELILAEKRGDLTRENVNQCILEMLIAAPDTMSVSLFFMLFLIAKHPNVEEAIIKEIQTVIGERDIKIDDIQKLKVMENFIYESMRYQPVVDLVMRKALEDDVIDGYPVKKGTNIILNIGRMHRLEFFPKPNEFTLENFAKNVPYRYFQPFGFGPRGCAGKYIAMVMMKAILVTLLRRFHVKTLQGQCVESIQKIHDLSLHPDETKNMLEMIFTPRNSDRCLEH
Chain of Estrogen receptor (Homo sapiens) (P03372 whole entry, looked up): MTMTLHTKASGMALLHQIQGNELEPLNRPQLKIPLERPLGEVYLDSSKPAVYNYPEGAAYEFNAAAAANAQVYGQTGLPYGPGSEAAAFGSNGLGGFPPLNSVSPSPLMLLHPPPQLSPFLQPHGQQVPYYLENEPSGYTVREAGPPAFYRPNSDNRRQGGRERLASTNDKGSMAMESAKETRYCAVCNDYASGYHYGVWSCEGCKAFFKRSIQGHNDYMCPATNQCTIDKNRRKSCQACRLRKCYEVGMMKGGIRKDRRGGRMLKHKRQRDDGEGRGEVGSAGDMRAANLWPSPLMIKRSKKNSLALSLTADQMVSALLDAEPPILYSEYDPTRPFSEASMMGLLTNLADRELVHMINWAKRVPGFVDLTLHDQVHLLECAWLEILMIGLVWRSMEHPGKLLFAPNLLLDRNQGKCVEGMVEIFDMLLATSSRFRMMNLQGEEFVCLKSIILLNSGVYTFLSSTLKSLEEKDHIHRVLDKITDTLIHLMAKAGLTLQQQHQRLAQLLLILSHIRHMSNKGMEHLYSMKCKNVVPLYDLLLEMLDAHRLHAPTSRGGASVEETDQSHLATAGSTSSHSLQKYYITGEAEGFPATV

CCC(Cl)C(Cl)C(Cl)CC(Cl)C(Cl)C(C)Cl (stereo not drawn)
active: Potency [2] 54.5 µM | Potency [3] 54.5 µM
inactive: Potency [1] | Potency [4] | Potency [5] | Potency [6] | Potency [7] | Potency [8] | Potency (Aromatase (Homo sapiens))

CN(C)c1ccc(C2(c3ccc(N(C)C)cc3)OC(=O)c3cc(N(C)C)ccc32)cc1
active: Potency [3] 15.3 µM | Potency [14] 21.8 µM [inconclusive]
inactive: Potency [1] | Potency [4] | Potency [9] | Potency [10] | Potency [5] | Potency [11] | Potency [12] | Potency [13] | Potency [6] | Potency [7] | activation ([15]; at 70.3 µM (top of the series)) -6.04% | Potency [16] | Potency [8] | Potency (Aromatase (Homo sapiens))

COc1cc(/C=C/C(=O)O[C@H]2CC[C@]34C[C@]35CC[C@]3(C)[C@@H]([C@H](C)CCC=C(C)C)CC[C@@]3(C)[C@@H]5CC[C@H]4C2(C)C)ccc1O
inactive: Potency [1] | Potency [2] | Potency [3] | Potency [4] | Potency [5] | Potency [12] | Potency [13] | Potency [6] | Potency [8] | Potency (Aromatase (Homo sapiens))

CCN(C(=O)N(CC)c1ccccc1)c1ccccc1
inactive: Potency [1] | Potency [4] | Potency [5] | Potency [12] | Potency [13] | Potency [6] | Potency [7] | Potency [8] | Potency (Aromatase (Homo sapiens))
active: Potency [2] 7.7 µM

C/C=C(\C)C(=O)OCc1ccccc1
inactive: Potency [1] | Potency [4] | Potency [5] | Potency [12] | Potency [13] | Potency [6] | Potency [7] | Potency [8] | Potency (Aromatase (Homo sapiens))

O=Cc1cc(O)ccc1Br
inactive: Potency [1] | Potency [4] | Potency [5] | Potency [6] | Potency [17] | Potency [7] | Potency [14] | Potency [8] | Potency (Aromatase (Homo sapiens))
active: Potency [15] 31.1 µM

CCCCCCCCOC(=O)c1ccc(O)cc1
inactive: Potency [1] | Potency [4] | Potency [5] | Potency [6] | Potency [7] | Potency [16] | Potency [8]
active: Potency [2] 60.9 µM | Potency [3] 60.9 µM | Potency [12] 61.1 µM | Potency [14] 61.4 µM [inconclusive] and 43.7 µM [activator] | Potency [15] 7.67 µM and 17.2 µM | Potency (Aromatase (Homo sapiens)) 21.6 µM and 54.5 µM

CCCCCCCC/C=C/CCCCCCCC1=NCCN1CCO
active: Potency [1] 49 µM | Potency [2] 13.7 µM | Potency [3] 13.7 µM | Potency [9] 49 µM | Potency [12] 21.7 µM | Potency [13] 21.7 µM | Potency (Aromatase (Homo sapiens)) 48.6 µM
inactive: Potency [10] | Potency [5] | Potency [11] | Potency [6]
